In assay [1] the target is Dual specificity protein kinase CLK3 (Homo sapiens) (UniProt P49761). The conditions noted are these: at 1 µM.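 Further: each value is the mean inhibition of CLK3.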
The target of assay [2] is Dual specificity tyrosine-phosphorylation-regulated kinase 1A (Homo sapiens) (UniProt Q13627). The note with it: at 0.1 µM.
The target is the same in assay [3]. The note with it: at 1 µM.
Assay [4] addresses Dual specificity tyrosine-phosphorylation-regulated kinase 1B (Homo sapiens) (UniProt Q9Y463). The note with it: at 0.1 µM.
Assay [5] has the same target. The conditions noted are these: at 1 µM.
For assay [6], the target named is T1, Dual specificity tyrosine-phosphorylation-regulated kinase 2 (Homo sapiens) (UniProt Q92630).
T1 sequence (whole entry): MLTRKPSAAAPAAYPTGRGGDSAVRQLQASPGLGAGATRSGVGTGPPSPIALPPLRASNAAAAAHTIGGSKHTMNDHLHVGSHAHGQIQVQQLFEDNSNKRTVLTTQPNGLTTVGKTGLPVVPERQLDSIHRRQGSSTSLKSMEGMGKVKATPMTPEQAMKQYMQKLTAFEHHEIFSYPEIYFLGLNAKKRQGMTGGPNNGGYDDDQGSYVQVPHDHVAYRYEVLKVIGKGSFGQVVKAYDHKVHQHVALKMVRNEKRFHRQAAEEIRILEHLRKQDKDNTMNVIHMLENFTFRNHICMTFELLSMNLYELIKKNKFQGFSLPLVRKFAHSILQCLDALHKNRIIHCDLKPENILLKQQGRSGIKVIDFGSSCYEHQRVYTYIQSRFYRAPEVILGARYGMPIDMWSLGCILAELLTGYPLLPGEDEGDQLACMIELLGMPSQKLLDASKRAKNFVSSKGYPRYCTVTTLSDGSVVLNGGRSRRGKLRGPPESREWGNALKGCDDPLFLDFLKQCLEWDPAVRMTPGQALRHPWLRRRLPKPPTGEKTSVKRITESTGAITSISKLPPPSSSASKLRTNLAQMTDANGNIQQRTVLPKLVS
The conditions noted are these: at 0.1 µM.

Assay [7] has as its target T1, Dual specificity tyrosine-phosphorylation-regulated kinase 2 (Homo sapiens). The note with it: at 1 µM.
In assay [8] the target is Glycogen synthase kinase-3 alpha (Homo sapiens) (UniProt P49840). The conditions noted are these: at 0.1 µM.
Chain of Glycogen synthase kinase-3 alpha (Homo sapiens) (P49840 2-483 limits assumed): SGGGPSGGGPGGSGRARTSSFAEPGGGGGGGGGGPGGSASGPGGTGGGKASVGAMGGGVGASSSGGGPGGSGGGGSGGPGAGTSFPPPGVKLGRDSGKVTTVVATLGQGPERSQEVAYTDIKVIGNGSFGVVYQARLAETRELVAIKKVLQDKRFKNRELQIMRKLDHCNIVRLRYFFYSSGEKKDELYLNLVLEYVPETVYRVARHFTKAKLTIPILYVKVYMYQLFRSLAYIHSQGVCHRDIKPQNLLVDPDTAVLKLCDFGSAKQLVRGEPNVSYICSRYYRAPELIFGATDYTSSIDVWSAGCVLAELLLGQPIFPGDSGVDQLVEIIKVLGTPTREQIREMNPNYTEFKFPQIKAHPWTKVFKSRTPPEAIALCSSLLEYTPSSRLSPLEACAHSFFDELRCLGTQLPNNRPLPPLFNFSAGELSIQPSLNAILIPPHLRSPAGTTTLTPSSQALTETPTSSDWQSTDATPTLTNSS
For assay [9] the target is unchanged. The conditions noted are these: at 1 µM.
For assay [10], the target named is Glycogen synthase kinase-3 beta (Homo sapiens) (UniProt P49841). The note with it: at 0.1 µM.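 Further: values are mean percent inhibition of GSK3B activity, from the GSK Published Kinase Inhibitor Set (PKIS) screening dataset.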
Chain of Glycogen synthase kinase-3 beta (Homo sapiens) (P49841 whole entry, looked up): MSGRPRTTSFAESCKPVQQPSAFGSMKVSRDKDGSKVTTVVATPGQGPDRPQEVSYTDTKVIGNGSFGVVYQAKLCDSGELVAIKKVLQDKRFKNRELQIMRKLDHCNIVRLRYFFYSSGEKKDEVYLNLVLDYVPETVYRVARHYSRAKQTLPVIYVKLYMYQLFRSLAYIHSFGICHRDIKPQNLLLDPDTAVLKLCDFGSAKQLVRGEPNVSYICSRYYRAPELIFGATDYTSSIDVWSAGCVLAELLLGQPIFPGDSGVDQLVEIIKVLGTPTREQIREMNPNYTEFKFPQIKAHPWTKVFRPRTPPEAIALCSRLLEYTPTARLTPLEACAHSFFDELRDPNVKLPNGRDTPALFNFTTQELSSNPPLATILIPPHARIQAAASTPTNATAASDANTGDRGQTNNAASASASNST

Among the data in ChEMBL document CHEMBL1961873, “Compounds: GSK PKIS; Assays: Nanosyn kinase panel” (2012) are inhibition values, retold here.

Chain of Dual specificity tyrosine-phosphorylation-regulated kinase 1B (Homo sapiens) (Q9Y463 whole entry, looked up): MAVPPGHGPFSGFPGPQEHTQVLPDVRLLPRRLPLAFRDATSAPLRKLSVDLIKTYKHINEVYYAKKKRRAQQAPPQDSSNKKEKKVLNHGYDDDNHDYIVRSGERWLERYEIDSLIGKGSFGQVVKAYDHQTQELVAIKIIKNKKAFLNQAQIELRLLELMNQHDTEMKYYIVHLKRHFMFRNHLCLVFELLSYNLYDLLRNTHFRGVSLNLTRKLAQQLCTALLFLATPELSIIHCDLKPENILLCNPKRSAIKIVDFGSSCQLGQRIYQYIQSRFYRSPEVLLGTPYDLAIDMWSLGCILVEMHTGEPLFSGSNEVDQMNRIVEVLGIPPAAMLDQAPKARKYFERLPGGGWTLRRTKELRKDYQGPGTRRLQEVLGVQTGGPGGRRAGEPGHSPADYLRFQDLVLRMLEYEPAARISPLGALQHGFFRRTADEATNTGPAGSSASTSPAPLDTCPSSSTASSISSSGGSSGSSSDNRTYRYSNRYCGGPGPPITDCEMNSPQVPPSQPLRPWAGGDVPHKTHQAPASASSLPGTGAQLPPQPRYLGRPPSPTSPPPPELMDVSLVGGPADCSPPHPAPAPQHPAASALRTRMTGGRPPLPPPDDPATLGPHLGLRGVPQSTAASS
Chain of Dual specificity protein kinase CLK3 (Homo sapiens) (P49761 whole entry, looked up): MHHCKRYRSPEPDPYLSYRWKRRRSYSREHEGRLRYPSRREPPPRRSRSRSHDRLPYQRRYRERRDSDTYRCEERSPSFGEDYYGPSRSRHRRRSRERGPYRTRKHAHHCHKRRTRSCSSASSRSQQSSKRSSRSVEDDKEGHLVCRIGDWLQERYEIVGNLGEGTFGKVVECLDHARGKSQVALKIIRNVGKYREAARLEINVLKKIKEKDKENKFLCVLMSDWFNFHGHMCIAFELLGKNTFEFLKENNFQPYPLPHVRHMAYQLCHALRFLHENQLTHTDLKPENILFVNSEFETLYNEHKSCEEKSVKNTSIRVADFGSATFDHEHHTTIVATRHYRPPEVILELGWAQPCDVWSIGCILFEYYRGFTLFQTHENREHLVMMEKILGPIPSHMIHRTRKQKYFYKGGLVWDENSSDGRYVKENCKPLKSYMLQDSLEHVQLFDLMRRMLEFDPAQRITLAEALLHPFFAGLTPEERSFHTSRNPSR

Take `CS(=O)(=O)CCNCc1ccc(-c2ccc3ncnc(Nc4ccc(OCc5ccccc5)cc4)c3c2)o1`: the inhibition in [1] is 0.48%; in assay [2], 1.93%; in [3] it was 4.22%; in [4], -0.07%; in assay [5], 1.88%; in assay [6] it was 5.3%. Further, the inhibition in [7] stood at 2.62%; in [8] it was 2.32%; in [9], 3.44%; in assay [10], 1.65%.
Consider `Fc1ccc(Nc2nccc(-c3c(-c4ccc(C(F)(F)F)cc4)nn4ncccc34)n2)cc1F`, for which the inhibition in assay [1] was determined as 4.71%; in assay [2], 2.73%; in [3], 5.39%; in assay [4], 1.21%; in assay [5], 2.44%; in assay [6] it was 2.31%. The inhibition in [7] amounted to 3.44%; in assay [8] it was 2.05%; in assay [9], 4.32%; in [10] it was 1.37%.
As to `Cn1c(-c2nonc2N)nc2cnccc21`, the inhibition in assay [1] was 7.43%; in assay [2], 25.1%; in assay [3], 69.3%; in [4] it was 11.7%; in assay [5], 51.4%; in [6], 2.37%. The inhibition came out at 10.1% in assay [7], 10.1% in assay [8], 52.1% in [9] and 5.71% in assay [10].
Take `Fc1cccc(COc2ccc(Nc3ncncc3C#Cc3ccccc3)cc2Cl)c1`: the inhibition in assay [1] is 2.05%; in assay [2], 2.88%; in assay [3] it was 5.18%; in assay [4], 0.4%; in assay [5] it was 1.45%; in assay [6], 3.74%. Moreover, the inhibition stood at 4.05% in [7], 3.26% in assay [8], 4.91% in assay [9] and 2.3% in [10].
Turning to `CS(=O)(=O)CCNCc1ccc(-c2ccc3ncnc(Nc4ccc(OCc5cccc(C(F)(F)F)c5)cc4)c3c2)o1`, the inhibition in assay [1] was 1.18%; in assay [2], 2.76%; in [3], 5.29%; in assay [4] it was -0.58%; in [5] it was 1.03%; in assay [6] it was 3.45%. Also, the inhibition in [7] is 6.22%; in assay [8], 2.81%; in assay [9] it was 1.39%; in assay [10], 1.65%.
As to `Cc1ccc(-c2cc3c(NC(=O)C4CC4)ncnc3o2)cc1`, the inhibition in assay [1] turned out to be 7.45%; in assay [2], 4.14%; in assay [3] it was 12.6%; in assay [4] it was 1.1%; in assay [5], 4.52%; in assay [6], 2.48%. Further, the inhibition in assay [7] amounted to 8.21%; in assay [8] it was 12.4%; in assay [9], 48.7%; in assay [10], 7.9%.
For the compound `N#Cc1ccc2c(-c3ccnc(NC4CC4)n3)c(-c3ccc(F)cc3)nn2c1`, the inhibition was -0.84% in [1]; 1.91% in assay [2]; 0.14% in [3]; -0.4% in assay [4]; -2.94% in assay [5]; 0.64% in [6]. Moreover, the inhibition was -0.6% in assay [7], 5.27% in [8], 24.3% in assay [9] and 8.49% in assay [10].
For `CCN1CCC(C(=O)Nc2n[nH]c3nnc(-c4cccc(F)c4F)cc23)CC1`, the inhibition was 0.77% in [1]; 14.4% in assay [2]; 61% in assay [3]; 12.9% in assay [4]; 54.3% in assay [5]; -0.03% in assay [6]. Besides, the inhibition in assay [7] is 2.26%; in assay [8], 85.3%; in assay [9], 89.9%; in [10] it was 80.9%.
As for `Cc1cc(O)cc(C)c1/C=C/c1cncc(C(=O)OC(C)(C)C)c1`, the inhibition came out at 6.2% in assay [1]; 5.61% in assay [2]; 8.73% in [3]; 3.58% in assay [4]; 7.3% in assay [5]; 1.52% in assay [6]. For the same compound, the inhibition in assay [7] is 3.56%; in assay [8], 4.43%; in [9], 8.44%; in [10], 4.6%.
As for `OCCCNc1nccc(-c2c(-c3ccc(F)cc3)nn3cc(C(F)(F)F)ccc23)n1`, the inhibition was found to be 0.7% in [1]; 1.47% in [2]; 6.36% in [3]; 1.89% in [4]; 3.86% in assay [5]; 2.33% in assay [6]. Besides, the inhibition in [7] was 3.97%; in assay [8], 7.04%; in assay [9] it was 18.2%; in assay [10], 8.01%.
Take `Cc1cc(O)cc(C)c1/C=C/c1cncc(C(N)=O)c1`: the inhibition in [1] was determined as 3.45%; in assay [2], 2.36%; in [3], 6.61%; in [4], 0.87%; in [5] it was 2.81%; in [6], 1.62%. In addition, the inhibition in [7] came to 3.99%; in assay [8] it was 1.54%; in assay [9] it was 4.08%; in assay [10], 1.76%.
Take `NS(=O)(=O)c1ccc(N/N=C2\C(=O)Nc3ccc(C(=O)NCc4ccncc4)cc32)cc1`: the inhibition came to 3.91% in assay [1]; 2.11% in assay [2]; 9.79% in assay [3]; 1.01% in assay [4]; 11.3% in assay [5]; 2.69% in assay [6]. For the same compound, the inhibition is 8.09% in assay [7], 35.3% in assay [8], 75.7% in assay [9] and 38.4% in assay [10].
Turning to `O=C(O[C@H]1CN[C@H](C#Cc2cc3ncnc(Nc4ccc5c(cnn5Cc5ccccc5)c4)c3s2)C1)N1CCOCC1`, the inhibition in assay [1] is -0.49%; in assay [2], -4.04%; in assay [3] it was -3.74%; in [4], -1.09%; in [5] it was -0.85%; in [6], -0.74%. Moreover, the inhibition in assay [7] is -3.59%; in assay [8], 1.95%; in assay [9], 3.19%; in [10], 1.44%.
Consider `CC(C)c1ccc(-c2cc(-c3c[nH]nc3-c3ccccn3)ccn2)cc1`, for which the inhibition in [1] turned out to be 0.76%; in [2] it was 0.59%; in [3], 2.33%; in assay [4], 0.57%; in assay [5], 1.3%; in [6] it was 0.98%. For the same compound, the inhibition in assay [7] is 0.3%; in assay [8], 0.61%; in assay [9], 2.95%; in assay [10], -0.15%.
`Cc1nnc(-c2cccc(-c3ccc(C(=O)NCC4CC4)cc3)c2)o1`: the inhibition in assay [1] is 2.8%; in assay [2] it was 3%; in [3], 6.39%; in assay [4] it was 0.21%; in [5], 1.06%; in assay [6], 3.15%. Also, the inhibition in assay [7] came out at 5.04%; in [8] it was 4.33%; in [9], 14.8%; in [10] it was 3.05%.

In general, inhibition refers to the relative decrease from the control value, in per cent.
